Experiment [1] deals with Glucocorticoid receptor (Homo sapiens) (UniProt P04150). Briefly: GR-GFP Redistribution (AID 450;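 active means compounds whose dose series gives a full or clear partial fitted curve of increased nuclear translocation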; further: potency means the concentration at half of the fitted maximal effect). The settings on record: U2OS GR-GFP nuclear translocation, laser cytometry, 2 h.
Experiment [2] can be described thus: qHTS Assay for Lipid Storage Modulators (AID 1519; calls by dose curve; further: potency means the concentration at half of the fitted maximal effect). The settings on record: Drosophila S3 cells, BODIPY lipid droplet/cell ratio, laser cytometry, cells loaded with oleic acid. In short, it runs like this: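 Cells seeded at 5,000 per well were treated with compounds over a concentration series and loaded with oleic acid (400 uM, as added). Lipid droplet fluorescence (488 nm excitation, 500-530 nm channel) was read by laser-scanning cytometry and normalized to 20 uM Triacsin C.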
On the technique in general: qHTS replaces the single test concentration by a dilution series.

Experiment [3] is described as follows: qHTS profiling for inhibitors of Plasmodium falciparum proliferation (AID 504749; active means well fitted curve in the direction sought with a large enough effect; an effect the other way counts as inactive or inconclusive;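 further: 0% = DMSO vehicle and full inhibition = artemisinin control; nearly all actives have a fitted effect of over 60% in size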). The note with it: P. falciparum in erythrocytes, SYBR Green DNA, 72 h. In short, it runs like this:
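In a 72 h erythrocytic culture (37 C, humidified, 5% CO2) at 2.5% hematocrit and 0.3% starting parasitemia, compounds were tested; SYBR Green I in detergent lysis buffer stained parasite DNA overnight.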

Experiment [4] can be described thus: AP1 Signaling Pathway (AID 357).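 Further: ME-180 reporter cells stimulated with EGF at its EC50 level; on the % scale 0 is the no-effect control and ±100 the full control effect.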 The settings on record: ME-180 AP-1-bla reporter, EGF-induced, beta-lactamase ratio, 5 h; series mostly up to 17.2 µM. In short, it runs like this:
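A ratiometric CCF4 readout (405 nm excitation; 460 and 530 nm emission) quantified AP-1-driven beta-lactamase in ME-180 cells after 5 h with compound and EC50 EGF; AC50 values were derived for activators and inhibitors.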

Experiment [5] deals with Cytochrome P450 1A2 (Homo sapiens) (UniProt P05177). As to the kind of experiment: p450-cyp1a2 (AID 410; calls by dose curve; further: potency means the concentration at half of the fitted maximal effect;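 on activity change, negative = inhibition: -100% = full effect of reference inhibitor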). The note with it: recombinant CYP1A2, luciferin-ME demethylation, luminescence; series mostly up to 25.6 µM. In short, it runs like this: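 20nM CYP1A2, 100uM Luciferin-ME (=Km), 100mM KPO4; cpd 10 min RT; +NADPH regen, 60 min RT; stop/detect 20 min; luminescence. Normalized to furafylline 57 uM = full inhibition.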
Sequence of Cytochrome P450 1A2 (Homo sapiens) (P05177 whole entry, looked up): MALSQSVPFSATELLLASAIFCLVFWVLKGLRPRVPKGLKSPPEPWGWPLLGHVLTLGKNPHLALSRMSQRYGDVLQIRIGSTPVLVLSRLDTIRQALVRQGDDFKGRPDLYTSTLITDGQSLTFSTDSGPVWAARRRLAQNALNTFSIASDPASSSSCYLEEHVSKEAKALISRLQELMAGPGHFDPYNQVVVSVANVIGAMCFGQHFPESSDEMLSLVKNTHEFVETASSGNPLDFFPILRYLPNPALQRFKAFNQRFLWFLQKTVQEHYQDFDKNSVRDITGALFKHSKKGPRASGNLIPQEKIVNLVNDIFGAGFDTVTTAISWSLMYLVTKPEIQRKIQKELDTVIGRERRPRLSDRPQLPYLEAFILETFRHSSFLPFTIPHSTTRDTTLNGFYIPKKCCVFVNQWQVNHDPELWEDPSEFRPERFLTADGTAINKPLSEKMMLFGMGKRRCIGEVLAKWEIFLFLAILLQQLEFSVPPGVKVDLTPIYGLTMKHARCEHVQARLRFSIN

The nature of experiment [6]: NFAT Signaling Pathway (AID 444).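 Further: carbachol stimulus at about its EC50 of 1 µM final; on the % scale 0 is the no-effect control and ±100 the full control effect.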 The settings on record: Jurkat NFAT-bla M1, carbachol, beta-lactamase ratio, 5 h. In short, it runs like this:
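Read-out: CCF4 FRET ratio (460 nm/530 nm) after 1 h RT dye loading, used for %activity and AC50 from titration series. Cells: Jurkat NFAT-β-lactamase/M1 line, treated with compound plus 1 uM carbachol for 5 h, 37 °C.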

Experiment [7] is described as follows: Stat Signaling Pathway (AID 446).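 Further: ME-180 cervical cancer cells given 40 pM IL-6 alongside compound; SIE-controlled beta-lactamase reporter measured as 460/530 nm FRET emission ratio; on the % scale 0 is the no-effect control and ±100 the full control effect.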 The settings on record: ME-180 (cervical carcinoma) SIE beta-lactamase reporter, IL-6 stimulated, 5 h; series mostly up to 17.2 µM. In short, it runs like this: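 Compound effects on IL-6-induced STAT reporter activity were measured in ME-180 cells. After overnight culture, cells were co-treated with 40 pM IL-6 for 5 hrs before beta-lactamase substrate loading at room temperature.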

In experiment [8] the target is Glucocorticoid receptor (Homo sapiens) (UniProt P04150). Briefly: GR-EFC Redistribution (AID 451; calls by dose curve; further: potency means the concentration at half of the fitted maximal effect). The note with it: CHO-K1 GR-EFC translocation, beta-gal luminescence, 2 h. In short, it runs like this: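 Translocation of GR-ED fusion to nuclear EA restores b-gal, read by luminescence after 1 h room-temperature detection. Engineered CHO-K1 biosensor cells, 1,000/well, exposed 2 h at 37 C to titrations up to 46 uM final.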

Experiment [9] has as its target Mitogen-activated protein kinase 10 (Mus musculus) (UniProt Q61831). As to the kind of experiment: JNK3 AlphaScreen Assay (AID 530).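 Further: kinase came from lysate of stimulated human HepG2 cells; signal reports phosphorylation of biotinylated GST-cJun 1-79 at Ser73 with 10 µM ATP; on the % scale 0 is the no-effect control and ±100 the full control effect.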 The note with it: JNK3 lysate, c-Jun phosphorylation; series mostly up to 57.1 µM. In short, it runs like this:
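Kinase buffer: 20 mM Tris-HCl pH 7.6, 10 mM MgCl2, 1 mM DTT, 0.1 mM Na3VO4, 0.01% Tween-20; ATP 10 uM. Substrate biotin-GST-cJun(1-79), enzyme from activated HepG2 lysates. Detection by Ser73 phospho-antibody AlphaScreen.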

For experiment [10], the target named is 3',5'-cyclic-AMP phosphodiesterase 4B (Homo sapiens) (UniProt Q07343). Briefly: qHTS Assay for Inhibitors of PDE-IV (AID 607; active means well fitted activation curve with a large enough effect in the main read-out, with a control signal flat, not every such curve was filed as active; further: % of control where 0% means no effect). The note with it: HEK293 ACTOne CNG channel cells, membrane potential fluorescence; series mostly up to 22.9 µM. In short, it runs like this: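 ACTOne HEK293 cells carry a modified cAMP-gated CNG channel and express endogenous PDE4; plated 1000 cells/well, compounds up to 22.9 uM final. Membrane-potential dye fluorescence (ex 535/em 590) was read; parental cells received 10 uM forskolin + 100 uM RO 20-1724.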
Sequence of 3',5'-cyclic-AMP phosphodiesterase 4B (Homo sapiens) (Q07343 whole entry, looked up): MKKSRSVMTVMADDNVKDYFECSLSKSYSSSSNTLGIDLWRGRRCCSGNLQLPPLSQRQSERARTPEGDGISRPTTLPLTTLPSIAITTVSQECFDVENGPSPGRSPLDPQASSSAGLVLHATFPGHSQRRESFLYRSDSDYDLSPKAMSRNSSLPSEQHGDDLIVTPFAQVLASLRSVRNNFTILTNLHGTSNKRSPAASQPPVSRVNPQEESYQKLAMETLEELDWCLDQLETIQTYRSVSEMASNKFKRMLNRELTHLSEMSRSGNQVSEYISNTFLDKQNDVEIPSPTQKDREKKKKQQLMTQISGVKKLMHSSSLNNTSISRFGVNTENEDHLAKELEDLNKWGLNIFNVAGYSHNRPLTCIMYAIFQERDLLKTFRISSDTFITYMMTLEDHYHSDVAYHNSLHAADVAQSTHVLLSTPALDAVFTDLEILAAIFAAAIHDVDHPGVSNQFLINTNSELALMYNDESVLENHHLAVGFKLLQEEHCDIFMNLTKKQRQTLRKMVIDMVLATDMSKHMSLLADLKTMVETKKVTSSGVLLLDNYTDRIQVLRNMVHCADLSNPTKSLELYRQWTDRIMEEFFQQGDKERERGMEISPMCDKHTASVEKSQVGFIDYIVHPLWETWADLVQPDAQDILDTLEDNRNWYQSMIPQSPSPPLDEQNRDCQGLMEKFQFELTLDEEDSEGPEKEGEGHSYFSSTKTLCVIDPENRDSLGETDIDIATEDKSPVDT

Experiment [11] deals with Ubiquitin carboxyl-terminal hydrolase 1 (Homo sapiens) (UniProt O94782). Briefly: Inhibitors of USP1/UAF1: Pilot qHTS (AID 504865; active means well fitted curve in the direction sought with a large enough effect; an effect the other way counts as inactive or inconclusive;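 further: rhodamine fluorescence freed from ubiquitin-rhodamine substrate followed over time; top concentration of the series differs between compounds; on the % scale 0 is the no-effect control and ±100 the full control effect; nearly all actives have a fitted effect of over 35% in size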). The note with it: purified USP1/UAF1, Ub-rhodamine cleavage fluorescence; series mostly up to 114 µM. In short, it runs like this:
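Deubiquitinase activity followed as kinetic rhodamine fluorescence release from 150 nM Ub-Rho. 1 nM USP1/UAF1 with compound, after 15 min room-temperature preincubation, in HEPES pH 7.8 buffer containing TCEP, EDTA, BSA and Tween-20.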

In experiment [12] the target is Lysosomal acid glucosylceramidase (Homo sapiens) (UniProt P04062). Briefly: Glucocerebrosidase-p2 (AID 348; in the data active means potency below about 10 µM; further: potency means the concentration at half of the fitted maximal effect). The settings on record: purified GBA, blue fluorogenic substrate, 40 min. In short, it runs like this:
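Normal human glucocerebrosidase (0.2 nM) with blue fluorogenic substrate (80 uM final) in citrate/phosphate pH 5.9 with 10mM sodium taurocholate, 0.01% tween-20; 40 min RT, NaOH/glycine stop; fluorescence Ex 365/Em 440; AC50 from a titration from 0.6 nM upwards.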

Experiment [13] addresses Cytochrome P450 3A4 (Homo sapiens) (UniProt P08684). Briefly: qHTS Assay for Activators of Cytochrome P450 3A4 (AID 885; active means well fitted curve in the direction sought with a large enough effect; an effect the other way counts as inactive or inconclusive; further: nearly all actives have a fitted effect of over 65% in size). The settings on record: recombinant CYP3A4, Luciferin-PPXE luminescence, 60 min; series mostly up to 57.1 µM. In short, it runs like this: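 CYP3A4 activity: Luciferin-PPXE O-dealkylation, 25uM substrate, 200mM KPO4, RT throughout. Read-out is luciferase luminescence; higher values reflect activation.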

Where [14] appears, read: measured here: cell count channel max response.
[15] abbreviates: measured here: lipid channel max response.

Several values for one entry are separate records, joined by “and”; a condition that tells them apart may be missing. Equal entries are not always repeated. Inconclusive results are not listed. Activity calls are given as the source filed them. Unless noted, the call rests on the fitted dose curve; in most records, active means well fitted curve in either direction with a large enough effect (not every such curve was filed as active); inconclusive means small, poorly fitted or top-dose-only effect, or another doubt; inactive means flat fitted curve, though single readings scatter.

Sequence of Ubiquitin carboxyl-terminal hydrolase 1 (Homo sapiens) (O94782 whole entry, looked up): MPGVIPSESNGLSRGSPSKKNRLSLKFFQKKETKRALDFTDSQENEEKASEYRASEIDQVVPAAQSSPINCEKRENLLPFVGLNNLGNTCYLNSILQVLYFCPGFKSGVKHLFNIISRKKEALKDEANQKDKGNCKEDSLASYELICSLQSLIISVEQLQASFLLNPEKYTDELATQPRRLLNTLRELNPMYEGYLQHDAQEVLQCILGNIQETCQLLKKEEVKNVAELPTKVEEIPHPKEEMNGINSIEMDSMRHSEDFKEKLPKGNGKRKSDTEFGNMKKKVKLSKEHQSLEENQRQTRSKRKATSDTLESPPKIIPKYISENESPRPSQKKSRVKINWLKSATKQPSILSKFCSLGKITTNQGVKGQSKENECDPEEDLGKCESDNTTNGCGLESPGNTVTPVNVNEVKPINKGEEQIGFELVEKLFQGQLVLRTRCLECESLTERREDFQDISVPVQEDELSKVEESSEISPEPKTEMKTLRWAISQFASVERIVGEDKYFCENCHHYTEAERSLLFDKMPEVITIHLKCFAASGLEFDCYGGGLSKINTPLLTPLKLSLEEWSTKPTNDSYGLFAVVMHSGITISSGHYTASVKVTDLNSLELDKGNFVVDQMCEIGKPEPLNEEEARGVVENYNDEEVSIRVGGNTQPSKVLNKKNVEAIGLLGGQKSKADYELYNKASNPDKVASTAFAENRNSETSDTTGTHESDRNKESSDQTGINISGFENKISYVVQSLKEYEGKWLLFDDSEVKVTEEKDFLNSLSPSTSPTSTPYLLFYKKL
Sequence of Glucocorticoid receptor (Homo sapiens) (P04150 whole entry, looked up, the tested form may be a part): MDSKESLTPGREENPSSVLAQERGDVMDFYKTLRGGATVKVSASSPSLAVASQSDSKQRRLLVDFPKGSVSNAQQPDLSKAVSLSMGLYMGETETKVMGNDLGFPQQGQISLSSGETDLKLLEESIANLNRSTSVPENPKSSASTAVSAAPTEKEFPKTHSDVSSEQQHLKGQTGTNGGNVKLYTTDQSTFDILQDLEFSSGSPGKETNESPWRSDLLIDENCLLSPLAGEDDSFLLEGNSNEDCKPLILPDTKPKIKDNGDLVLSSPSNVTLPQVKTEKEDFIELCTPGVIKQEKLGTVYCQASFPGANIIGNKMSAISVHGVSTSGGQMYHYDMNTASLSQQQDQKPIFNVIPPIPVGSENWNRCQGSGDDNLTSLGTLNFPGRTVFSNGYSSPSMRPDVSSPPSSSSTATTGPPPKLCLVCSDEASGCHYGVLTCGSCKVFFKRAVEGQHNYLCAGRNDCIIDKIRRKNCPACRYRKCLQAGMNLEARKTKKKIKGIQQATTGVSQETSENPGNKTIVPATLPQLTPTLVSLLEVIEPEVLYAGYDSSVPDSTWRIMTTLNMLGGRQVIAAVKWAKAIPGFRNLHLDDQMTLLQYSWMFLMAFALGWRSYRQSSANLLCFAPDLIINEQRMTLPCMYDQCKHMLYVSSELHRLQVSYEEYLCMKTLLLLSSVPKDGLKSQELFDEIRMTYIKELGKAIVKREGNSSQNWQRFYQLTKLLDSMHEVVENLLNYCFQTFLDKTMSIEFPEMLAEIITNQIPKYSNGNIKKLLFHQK
Sequence of Cytochrome P450 3A4 (Homo sapiens) (P08684 whole entry, looked up): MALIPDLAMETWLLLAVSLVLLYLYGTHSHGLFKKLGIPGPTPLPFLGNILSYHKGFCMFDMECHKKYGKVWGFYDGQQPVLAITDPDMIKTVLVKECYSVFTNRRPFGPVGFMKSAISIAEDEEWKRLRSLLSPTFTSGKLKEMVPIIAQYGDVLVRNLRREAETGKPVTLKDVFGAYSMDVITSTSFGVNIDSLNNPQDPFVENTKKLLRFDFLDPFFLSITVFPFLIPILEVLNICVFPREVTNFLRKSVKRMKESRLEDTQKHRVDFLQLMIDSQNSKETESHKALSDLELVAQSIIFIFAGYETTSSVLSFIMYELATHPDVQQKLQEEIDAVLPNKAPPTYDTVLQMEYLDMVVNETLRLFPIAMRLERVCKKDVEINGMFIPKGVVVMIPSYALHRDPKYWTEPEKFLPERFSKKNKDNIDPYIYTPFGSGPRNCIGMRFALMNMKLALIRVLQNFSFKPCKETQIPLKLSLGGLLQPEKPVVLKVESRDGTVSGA
Sequence of Lysosomal acid glucosylceramidase (Homo sapiens) (P04062 whole entry, looked up): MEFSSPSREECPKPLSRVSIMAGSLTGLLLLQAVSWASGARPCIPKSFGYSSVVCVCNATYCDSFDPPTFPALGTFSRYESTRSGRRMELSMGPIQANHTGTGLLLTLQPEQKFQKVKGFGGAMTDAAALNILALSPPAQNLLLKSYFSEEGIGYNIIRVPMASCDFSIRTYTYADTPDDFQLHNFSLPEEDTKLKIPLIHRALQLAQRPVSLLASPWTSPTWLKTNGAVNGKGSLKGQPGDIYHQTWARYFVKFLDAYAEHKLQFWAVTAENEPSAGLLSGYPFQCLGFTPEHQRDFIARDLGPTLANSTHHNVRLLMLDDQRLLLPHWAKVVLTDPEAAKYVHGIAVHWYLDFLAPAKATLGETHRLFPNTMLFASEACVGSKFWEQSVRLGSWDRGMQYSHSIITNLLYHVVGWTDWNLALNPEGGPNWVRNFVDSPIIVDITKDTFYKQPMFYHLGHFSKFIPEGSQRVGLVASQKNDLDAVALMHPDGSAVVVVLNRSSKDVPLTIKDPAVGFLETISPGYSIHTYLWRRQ

As for `Cc1ccccc1-c1cncnc1NCCc1cnc[nH]1`, the Potency in [1] was > 46 µM (inactive).
In the case of `COP(=S)(OC)Oc1ccc([N+](=O)[O-])cc1`, in [2], the Potency is 22.4 µM (active).
For the compound `ClC1=C(Cl)C2(Cl)C3C4CC(C5OC45)C3C1(Cl)C2(Cl)Cl` (stereo not given), the activity, negative = inhibition is -12.8% (inactive) in experiment [3] (at 28.7 µM (top of the series), parasite line A) and -9.6% (inactive) in experiment [3] (at 28.7 µM (top of the series), parasite line B).
In the case of `CCN1C[C@]2(COC)CC[C@H](O)[C@@]34[C@@H]5C[C@H]6[C@@H](OC)[C@H]5[C@](O)(C[C@@H]6OC)[C@@](O)([C@@H](OC)[C@H]23)[C@@H]14`, the result in experiment [4], in experiment [7] and in experiment [9] was inactive. Further, the Potency result in experiment [5], in [10] and in [11] was “inactive” throughout. Also, the values for the activity change, negative = inhibition in [6] (at 17.2 µM (top of the series)) and in experiment [2] (at 25.7 µM (top of the series)) were 2.57% (inactive) and 0.923% (inactive), respectively. For the same compound, the Potency in experiment [1] and in [8] was > 20.6 µM (inactive) each time. Also, the max response in experiment [2] (setting [14]) was -10.9%; in [2] (setting [15]), -9.81%.
On to `CN1CCc2cc3c(cc2[C@@H]1O)OCO3`, for which the outcome in [4] and in [9] was inactive. The Potency entry in [5], in experiment [10] and in experiment [11] was “inactive” throughout. In addition, the activity change, negative = inhibition in [6] (at 17.2 µM (top of the series)) is -5.65% (inactive); in experiment [2] (at 25.7 µM (top of the series)), 0.396% (inactive). Also, the Potency in experiment [1] and in experiment [8] was > 20.6 µM (inactive) throughout. Also, the max response in experiment [2] (setting [14]) came out at 4.41%; in experiment [2] (setting [15]), 3.98%.
For the compound `CN1CCC2(CC1)CCN(C(=O)c1ccco1)CC2`, the Potency in [12] is > 11.4 µM (inactive); in [8], > 46 µM (inactive). Besides, the outcome in experiment [4], in [7] and in experiment [9] was inactive. Further, the activity change, negative = inhibition in experiment [6] (at 7.69 µM (top of the series)) was -4.13% (inactive); in experiment [2] (at 57.5 µM (top of the series)), 1.82% (inactive). For the same compound, in experiment [10], the Potency entry is “inactive”. The max response came out at 21.1% in [2] (setting [14]) and 24.5% in experiment [2] (setting [15]).
`CNC[C@H](O)c1ccc(O)c(OC)c1`: the outcome in experiment [4], in experiment [7] and in [9] was inactive. The Potency result in experiment [5], in experiment [10] and in experiment [11] was “inactive” in each case. For the same compound, the activity change, negative = inhibition in [6] (at 17.2 µM (top of the series)) is 3.38% (inactive); in experiment [2] (at 25.7 µM (top of the series)), -0.567% (inactive). In addition, in experiment [8], the Potency was > 20.6 µM (inactive). Further, the max response is 7.01% in experiment [2] (setting [14]) and 8.44% in [2] (setting [15]).
Regarding `C[C@@]12CC[C@H]3[C@@H](CC[C@@H]4C[C@H]5S[C@H]5C[C@]43C)[C@H]1CC[C@H]2O`, the result in experiment [4], in experiment [7] and in [9] was inactive. In addition, the Potency in experiment [5] was 0.0251 µM (active); in experiment [1], > 20.6 µM (inactive); in [8], > 20.6 µM (inactive). Moreover, the activity change, negative = inhibition was -8.3% (inactive) in [6] (at 17.2 µM (top of the series)) and -4.67% (inactive) in experiment [2] (at 25.7 µM (top of the series)). The Potency entry in experiment [10], in experiment [13] and in experiment [11] was “inactive” each time. Further, the values for the max response in [2] (setting [14]) and in experiment [2] (setting [15]) were -19.3% and -23.9%, respectively. Further, the activity, negative = inhibition in experiment [3] (at 12.8 µM (top of the series), parasite line A) was 2.41% (inactive); in [3] (at 12.8 µM (top of the series), parasite line B), 1.96% (inactive).
Turning to `CS(=N)(=O)CC[C@@H](N)C(=O)O` (stereo not given in full), the outcome in [4] and in experiment [9] was inactive. Moreover, the Potency entry in experiment [5], in experiment [10] and in experiment [11] was “inactive” throughout. Also, the activity change, negative = inhibition in experiment [6] (at 17.2 µM (top of the series)) is -1.86% (inactive); in [6] (at 38 µM (top of the series)) it was 4.5% (inactive); in [2] (at 25.7 µM (top of the series)), 0.596% (inactive). The Potency was > 46 µM (inactive) and > 20.6 µM (inactive) in [1]; > 46 µM (inactive) and > 20.6 µM (inactive) in [8]. Further, the max response in experiment [2] (setting [14]) was found to be 16.1%; in experiment [2] (setting [15]), 16%.
